Source: PubChem BioAssay (Tox21)
Several values for one entry are separate records, joined by “and”; a condition that tells them apart may be missing. Identical values can stand only once. Records with an inconclusive call do not appear. Where a call stands in place of a potency, no number is given. Some compounds were tested as several samples or in several runs, with calls that do not always agree. Activity calls are given as the source filed them. Unless noted, the call rests on the fitted dose curve; in most records, active means well fitted curve in the direction sought with a large enough effect in the repeat runs; inconclusive means weak or mixed curves; inactive means no such curve, though single readings can be large; an effect the other way counts as inactive or inconclusive.

Assays:
[1] = qHTS assay to identify small molecule agonists of the vitamin D receptor (VDR) signaling pathway - cell viability counter screen (AID 743224); further: nearly all actives have a fitted effect of over 50% in size; further: potency means the concentration at half of the fitted maximal effect
Outline: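 Cells: VDR-bla, 2,000/well, settled 4 h. Treatment: compounds in DMSO, 16 h, 37C/5% CO2. Readout: CellTiter-Glo luminescence after 30 min RT.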

[2] = qHTS assay to identify small molecule antagonists of the vitamin D receptor (VDR) signaling pathway - cell viability counter screen (AID 743225); further: nearly all actives have a fitted effect of over 50% in size; further: potency means the concentration at half of the fitted maximal effect
Outline: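 VDR-UAS-bla HEK 293T cells were plated and incubated 4 h at 37C, then dosed with compound plus 3 nM (final) 1-alpha,25-dihydroxyvitamin D3 for 16 h. After the 2 h beta-lactamase read, viability in the same wells was read as CellTiter-Glo luminescence after 30 min at room temperature.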

[3] = qHTS assay to identify small molecule agonists of the NFkB signaling pathway (AID 1159509; active means well fitted curve in the direction sought with a large enough effect in the signal ratio in the repeat runs, not every such curve was filed as active; the % refers to the signal ratio; further: series mostly up to about 61 µM)
Outline: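 Readout: FRET fluorescence, 405 nm excitation, 460/530 nm emission; beta-lactamase expression disrupts FRET. Cells: ME-180 stably carrying NF-kB-driven bla reporter. Compound exposure 5 hr, 37 C, 5% CO2.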

[4] = qHTS assay to identify small molecule agonists of the AP-1 signaling pathway - cell viability counter screen (AID 1159525; calls by dose curve; further: nearly all actives have a fitted effect of over 55% in size)
Outline: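 Same-well cytotoxicity counter screen of the Tox21 10K library in ME-180 cells. The readout is ATP-dependent luminescence after 5 h compound treatment. Data are normalised to DMSO and tetra n-octyl ammonium bromide controls.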

[5] = qHTS assay to identify small molecule antagonists of the retinoid-related orphan receptor gamma (ROR-gamma) signaling pathway - cell viability counter screen (AID 1159520); further: nearly all actives have a fitted effect of over 50% in size; further: potency means the concentration at half of the fitted maximal effect
Outline: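 Tet-on ROR gamma CHO cells were given compounds for 2 hr, then doxycycline hyclate at 1 uM final, and incubated 16 hr at 37 C. Viability was measured as ATP content by CellTiter-Glo luminescence.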

[6] = biological target: Nuclear receptor ROR-gamma (Homo sapiens) (UniProt P51449); test: qHTS assay to identify small molecule antagonists of the retinoid-related orphan receptor gamma (ROR-gamma) signaling pathway (AID 1159521; further: nearly all actives have a fitted effect of over 50% in size; further: potency means the concentration at half of the fitted maximal effect)
Outline: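 Tet-on ROR-gamma CHO cells with ROR response element-luciferase reporter; compounds added 2 hr before 1 uM doxycycline induction, then 16 hr at 37 C. Antagonism scored as decreased ONE-Glo luminescence.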

[7] = qHTS assay to identify small molecule agonists of the endoplasmic reticulum stress response signaling pathway - cell viability counter screen (AID 1159517; calls by dose curve)
Outline: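 Steps: seed 1,500 ESRE-bla HeLa cells per well; incubate overnight at 37 C, 5% CO2; add compounds in DMSO for 5 hr; run FRET substrate 2 hr RT; add CellTiter-Glo, wait 30 min, read luminescence.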

[8] = qHTS assay to identify small molecule agonists of the NFkB signaling pathway - cell viability counter screen (AID 1159515; calls by dose curve; further: series mostly up to about 61 µM; nearly all actives have a fitted effect of over 55% in size)
Outline: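 Cells are seeded (2,000 NFkB-bla ME-180 per well), rested overnight, and dosed with DMSO-dissolved compounds for 5 hr at 37 C. Viability is then read by CellTiter-Glo luminescence after 30 min at room temperature.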

[9] = qHTS assay to identify small molecule agonists of the endoplasmic reticulum stress response signaling pathway (AID 1159516; active means well fitted activation curve with a large enough effect in the signal ratio in the repeat runs, not every such curve was filed as active; the % refers to the signal ratio)
Outline: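 Cells are seeded at 1,500 per well and incubated overnight. Compounds in DMSO are added for 5 hr at 37 C, then beta-lactamase FRET substrate for 2 hr at room temperature, and fluorescence at 460 and 530 nm is measured.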

[10] = qHTS assay to identify small molecule agonists of the AP-1 signaling pathway (AID 1159526; calls by dose curve)

SMILES	Potency [1]	Potency [2]	outcome [3]	Potency [4]	Potency [5]	Potency [6]	Potency [7]	Potency [8]	Potency [9]	Potency [10]
Nc1c(N=Nc2ccc(-c3ccc(N=Nc4cc(S(=O)(=O)O)c5ccccc5c4N)cc3)cc2)cc(S(=O)(=O)O)c2ccccc12	inactive	inactive	inactive	inactive	–	–	–	–	–	–
CN[C@H]1CC[C@@H](c2ccc(Cl)c(Cl)c2)c2ccccc21	13.3 µM (active)	23.9 µM (active)	inactive	inactive	inactive	inactive	–	–	–	–
COc1cccc(O)c1O	57.1 µM (active)	inactive	inactive	inactive	–	63.5 µM (active)	inactive	–	–	–
CN1CCc2cccc3c2[C@H]1Cc1ccc(O)c(O)c1-3	49.5 µM (active) and 16.3 µM (active) and 26.6 µM (active)	49.5 µM (active) and 11.5 µM (active)	–	inactive	69.3 µM (active)	27.6 µM (active) and 20.4 µM (active) and inactive	inactive	inactive	inactive	inactive
NC(=O)n1c(O)c(C(=O)c2cccs2)c2cc(Cl)ccc21	–	inactive	inactive	inactive	–	6.68 µM (active)	inactive	–	–	inactive
Cc1cccc(C)c1	inactive	inactive	–	inactive	inactive	inactive	inactive	inactive	–	inactive
O=C1c2c(O)cccc2Cc2cccc(O)c21	inactive	inactive	–	inactive	inactive	inactive	inactive	inactive	–	inactive
CC(=O)CC(c1ccccc1)c1c(O)c2ccccc2oc1=O (configuration not stated)	inactive	inactive	–	inactive	inactive	inactive	inactive	inactive	–	inactive
COc1ccc(C(Cl)=C(c2ccc(OC)cc2)c2ccc(OC)cc2)cc1	inactive	inactive	–	inactive	inactive	19.2 µM (active)	inactive	inactive	–	inactive
CCCCCCCC(=O)OCC(COC(=O)CCCCCCC)OC(=O)CCCCCCC	inactive	inactive	–	inactive	inactive	inactive	inactive	inactive	inactive	inactive
CCOc1ccc(NC(C)=O)cc1	inactive	inactive	–	inactive	inactive	inactive	inactive	inactive	–	inactive
NS(=O)(=O)O	inactive	inactive	–	inactive	inactive	inactive	inactive	inactive	inactive	inactive
C/C=C/C=C/C(=O)O	inactive	inactive	–	inactive	inactive	inactive	inactive	inactive	–	inactive
O=c1[nH]cc(F)c(=O)[nH]1	inactive	inactive	–	inactive	inactive	4.49 µM (active) and inactive	inactive	inactive	–	inactive
Cc1cc(C)nc(NS(=O)(=O)c2ccc(N)cc2)n1	inactive	inactive	–	inactive	inactive	–	inactive	inactive	inactive	inactive
CC(=O)CCC(=O)O	inactive	inactive	–	inactive	inactive	inactive	inactive	inactive	–	inactive
CC1(C)S[C@@H]2[C@H](NC(=O)[C@H](N)c3ccccc3)C(=O)N2[C@H]1C(=O)O	inactive	inactive	–	inactive	inactive	–	inactive	inactive	inactive	inactive
CN(N=O)C(=O)N[C@@H]1[C@@H](O)[C@H](O)[C@@H](CO)O[C@@H]1O	inactive	inactive	–	inactive	inactive	inactive	inactive	inactive	–	inactive
NC1CCCCC1	inactive	inactive	–	inactive	inactive	inactive	inactive	inactive	–	inactive
CN1[C@@H]2CC(OC(=O)[C@H](CO)c3ccccc3)C[C@H]1[C@@H]1O[C@@H]12 (some centres not stated)	inactive	inactive	–	inactive	inactive	inactive	inactive	inactive	inactive	inactive
Cc1ncc([N+](=O)[O-])n1CCO	inactive	inactive	–	inactive	inactive	inactive	inactive	inactive	–	inactive
